# Whole data set: some 2,900 compounds, median “NF-kB SEAP reporter activity, fold change vs agonist alone” near 0.99, cut for the highest 2% near 2.6. What follows is part of a selection rich in the highest values, with near analogues and random picks from the rest.
# Tests used:
# RAW-Dual [1] = experiment: NF-kB SEAP reporter activity, fold change vs agonist alone; cytotoxicity flag (confluency mask): not cytotoxic; higher = enhanced NF-kB activity
# Outline: (§1)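 Library stock was pin-tooled at 50 nL into 384-well plates of RAW-Dual macrophages (50,000 cells/well, DMEM), followed 1 h later by a PRR agonist, and the cells were kept at 37 °C, 5% CO2. Supernatant collected after 20 hours was read for IRF by QuantiLuc luminescence and for NF-κB by QuantiBlue absorbance at 620 nm. Reporter activity is fold change over agonist-alone wells, and a well counted as cytotoxic when its IncuCyte confluency was below 70% of agonist controls in both mask sets.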
# RAW-Dual [2] = experiment: NF-kB SEAP reporter activity, fold change vs agonist alone; higher = enhanced NF-kB activity
# Outline: as §1
# RAW-Dual [3] = experiment: NF-kB SEAP reporter activity, fold change vs agonist alone; cytotoxicity flag (confluency mask): cytotoxic (confluency <70% of control); higher = enhanced NF-kB activity
# Outline: as §1
# [4] = agonist: ODN 1826 (TLR9) 0.5 ug/mL
# [5] = agonist: Pam2CSK4 (TLR2/6) 0.1 ug/mL
# [6] = agonist: Pam3CSK4 (TLR2/1) 0.1 ug/mL
# [7] = library stock concentration (final ~1000-fold dilution): 10 mM, cytotoxicity flag (confluency mask): not cytotoxic, agonist: Imiquimod (TLR7) […]
# [8] = library stock concentration (final ~1000-fold dilution): 10 mM, cytotoxicity flag (confluency mask): not cytotoxic, agonist: MPLA (TLR4) […]
# [9] = library stock concentration (final ~1000-fold dilution): .1 mM, cytotoxicity flag (confluency mask): not cytotoxic, agonist: Imiquimod (TLR7) […]
# [10] = library stock concentration (final ~1000-fold dilution): .1 mM, cytotoxicity flag (confluency mask): not cytotoxic, agonist: MPLA (TLR4) […]
smiles,measurement,setting,value
CC#CC(=O)N1CCC(n2c(=O)n(-c3ccc(Oc4ccccc4)cc3)c3c(N)ncnc32)C1.Cl (stereo not drawn) (library stock concentration (final ~1000-fold dilution): 10 mM),NF-kB SEAP reporter activity,RAW-Dual [1]; agonist: LPS (TLR4) 0.1 ug/mL,0.647
same,NF-kB SEAP reporter activity,RAW-Dual [1]; [4],0.662
same,NF-kB SEAP reporter activity,RAW-Dual [1]; [5],0.378
same,NF-kB SEAP reporter activity,RAW-Dual [1]; [6],0.517
CC#CC(=O)N1CCC(n2c(=O)n(-c3ccc(Oc4ccccc4)cc3)c3c(N)ncnc32)C1.Cl (stereo not drawn),NF-kB SEAP reporter activity,RAW-Dual [2]; [7],0.734
same,NF-kB SEAP reporter activity,RAW-Dual [2]; [8],0.814
CCOC(=O)C=P(c1ccccc1)(c1ccccc1)c1ccccc1,NF-kB SEAP reporter activity,RAW-Dual [2]; [7],0.715
same,NF-kB SEAP reporter activity,RAW-Dual [2]; [8],1.05
CCOC(=O)C=P(c1ccccc1)(c1ccccc1)c1ccccc1 (library stock concentration (final ~1000-fold dilution): 10 mM),NF-kB SEAP reporter activity,RAW-Dual [1]; agonist: LPS (TLR4) 0.1 ug/mL,0.964
same,NF-kB SEAP reporter activity,RAW-Dual [1]; [4],0.875
same,NF-kB SEAP reporter activity,RAW-Dual [1]; [5],0.894
same,NF-kB SEAP reporter activity,RAW-Dual [1]; [6],0.912
O=C(NCC(O)CN1CCc2ccccc2C1)c1ccnc(NC2CCC2)c1 (stereo not drawn) (library stock concentration (final ~1000-fold dilution): 10 mM),NF-kB SEAP reporter activity,RAW-Dual [1]; agonist: LPS (TLR4) 0.1 ug/mL,0.908
same,NF-kB SEAP reporter activity,RAW-Dual [1]; [4],0.581
same,NF-kB SEAP reporter activity,RAW-Dual [1]; [5],1.03
same,NF-kB SEAP reporter activity,RAW-Dual [1]; [6],0.884
O=C(NCC(O)CN1CCc2ccccc2C1)c1ccnc(NC2CCC2)c1 (stereo not drawn),NF-kB SEAP reporter activity,RAW-Dual [2]; [7],0.885
same,NF-kB SEAP reporter activity,RAW-Dual [2]; [8],0.997
CN(c1ncccc1CNc1nc(Nc2ccc3c(c2)CC(=O)N3)ncc1C(F)(F)F)S(C)(=O)=O.O=S(=O)(O)c1ccccc1,NF-kB SEAP reporter activity,RAW-Dual [2]; [7],1.02
same,NF-kB SEAP reporter activity,RAW-Dual [2]; [8],0.953
CN(c1ncccc1CNc1nc(Nc2ccc3c(c2)CC(=O)N3)ncc1C(F)(F)F)S(C)(=O)=O.O=S(=O)(O)c1ccccc1 (library stock concentration (final ~1000-fold dilution): 10 mM),NF-kB SEAP reporter activity,RAW-Dual [1]; agonist: LPS (TLR4) 0.1 ug/mL,0.207
same,NF-kB SEAP reporter activity,RAW-Dual [1]; [4],0.982
same,NF-kB SEAP reporter activity,RAW-Dual [1]; [5],0.147
same,NF-kB SEAP reporter activity,RAW-Dual [1]; [6],0.882
CC(C)(F)CC(NC(c1ccc(-c2ccc(S(C)(=O)=O)cc2)cc1)C(F)(F)F)C(=O)NC1(C#N)CC1 (stereo not drawn),NF-kB SEAP reporter activity,RAW-Dual [2]; [7],0.932
same,NF-kB SEAP reporter activity,RAW-Dual [2]; [8],1.02
CC(C)(F)CC(NC(c1ccc(-c2ccc(S(C)(=O)=O)cc2)cc1)C(F)(F)F)C(=O)NC1(C#N)CC1 (stereo not drawn) (library stock concentration (final ~1000-fold dilution): 10 mM),NF-kB SEAP reporter activity,RAW-Dual [1]; agonist: LPS (TLR4) 0.1 ug/mL,0.968
same,NF-kB SEAP reporter activity,RAW-Dual [1]; [4],1.15
same,NF-kB SEAP reporter activity,RAW-Dual [1]; [5],0.937
same,NF-kB SEAP reporter activity,RAW-Dual [1]; [6],0.97
Cc1cc(-c2ccnc3cc(O)ccc23)ccc1O (library stock concentration (final ~1000-fold dilution): .1 mM),NF-kB SEAP reporter activity,RAW-Dual [1]; agonist: LPS (TLR4) 0.1 ug/mL,3.3
same,NF-kB SEAP reporter activity,RAW-Dual [1]; [4],1.31
same,NF-kB SEAP reporter activity,RAW-Dual [1]; [5],1.32
same,NF-kB SEAP reporter activity,RAW-Dual [1]; [6],1.41
Cc1cc(-c2ccnc3cc(O)ccc23)ccc1O,NF-kB SEAP reporter activity,RAW-Dual [2]; [9],1.38
same,NF-kB SEAP reporter activity,RAW-Dual [2]; [10],2.06
COc1ccc2c(-c3ccc(O)c(C)c3)ccnc2c1,NF-kB SEAP reporter activity,RAW-Dual [2]; [9],0.339
same,NF-kB SEAP reporter activity,RAW-Dual [2]; [10],1.1
COc1ccc2c(-c3ccc(O)c(C)c3)ccnc2c1 (library stock concentration (final ~1000-fold dilution): .1 mM),NF-kB SEAP reporter activity,RAW-Dual [1]; agonist: LPS (TLR4) 0.1 ug/mL,1.1
same,NF-kB SEAP reporter activity,RAW-Dual [1]; [4],1.07
same,NF-kB SEAP reporter activity,RAW-Dual [1]; [5],0.664
same,NF-kB SEAP reporter activity,RAW-Dual [1]; [6],0.85
CC(NCc1ccc(OCc2cccc(F)c2)cc1)C(N)=O (stereo not drawn),NF-kB SEAP reporter activity,RAW-Dual [2]; [8],1.07
CC(NCc1ccc(OCc2cccc(F)c2)cc1)C(N)=O (stereo not drawn) (library stock concentration (final ~1000-fold dilution): 10 mM),NF-kB SEAP reporter activity,RAW-Dual [1]; agonist: LPS (TLR4) 0.1 ug/mL,1.32
same,NF-kB SEAP reporter activity,RAW-Dual [1]; [4],0.933
same,NF-kB SEAP reporter activity,RAW-Dual [1]; [5],1.16
same,NF-kB SEAP reporter activity,RAW-Dual [1]; [6],0.745
Nc1cc(C(F)(F)F)c(-c2cc(N3CCOCC3)nc(N3CCOCC3)n2)cn1,NF-kB SEAP reporter activity,RAW-Dual [2]; [7],1.71
same,NF-kB SEAP reporter activity,RAW-Dual [2]; [8],1.63
Nc1cc(C(F)(F)F)c(-c2cc(N3CCOCC3)nc(N3CCOCC3)n2)cn1 (library stock concentration (final ~1000-fold dilution): 10 mM),NF-kB SEAP reporter activity,RAW-Dual [1]; agonist: LPS (TLR4) 0.1 ug/mL,2.59
same,NF-kB SEAP reporter activity,RAW-Dual [1]; [4],2.07
same,NF-kB SEAP reporter activity,RAW-Dual [1]; [5],1.49
same,NF-kB SEAP reporter activity,RAW-Dual [1]; [6],0.904
Nc1cc(C(F)(F)F)c(-c2nc(N3CCOCC3)nc(N3CCOCC3)n2)cn1,NF-kB SEAP reporter activity,RAW-Dual [2]; [7],0.783
same,NF-kB SEAP reporter activity,RAW-Dual [2]; [8],1.11
FC(F)c1nc2ccccc2n1-c1nc(N2CCOCC2)nc(N2CCOCC2)n1,NF-kB SEAP reporter activity,RAW-Dual [2]; [7],1.77
same,NF-kB SEAP reporter activity,RAW-Dual [2]; [8],1.32
Nc1cc(C(F)(F)F)c(-c2nc(N3CCOCC3)nc(N3CCOCC3)n2)cn1 (library stock concentration (final ~1000-fold dilution): 10 mM),NF-kB SEAP reporter activity,RAW-Dual [1]; agonist: LPS (TLR4) 0.1 ug/mL,0.943
same,NF-kB SEAP reporter activity,RAW-Dual [1]; [4],0.711
same,NF-kB SEAP reporter activity,RAW-Dual [1]; [5],0.402
same,NF-kB SEAP reporter activity,RAW-Dual [1]; [6],0.503
FC(F)c1nc2ccccc2n1-c1nc(N2CCOCC2)nc(N2CCOCC2)n1 (library stock concentration (final ~1000-fold dilution): 10 mM),NF-kB SEAP reporter activity,RAW-Dual [1]; agonist: LPS (TLR4) 0.1 ug/mL,2.13
same,NF-kB SEAP reporter activity,RAW-Dual [1]; [4],0.832
same,NF-kB SEAP reporter activity,RAW-Dual [1]; [5],0.936
same,NF-kB SEAP reporter activity,RAW-Dual [1]; [6],0.767
COc1cc2ncnc(Nc3ccc(F)c(Cl)c3)c2cc1OCCCN1CCOCC1.Cl,NF-kB SEAP reporter activity,RAW-Dual [2]; [8],1.29
COc1cc2ncnc(Nc3ccc(F)c(Cl)c3)c2cc1OCCCN1CCOCC1.Cl (library stock concentration (final ~1000-fold dilution): 10 mM),NF-kB SEAP reporter activity,RAW-Dual [1]; agonist: LPS (TLR4) 0.1 ug/mL,1.23
same,NF-kB SEAP reporter activity,RAW-Dual [1]; [4],0.277
same,NF-kB SEAP reporter activity,RAW-Dual [1]; [5],0.967
same,NF-kB SEAP reporter activity,RAW-Dual [1]; [6],0.737
CN1C(=O)c2sccc2N(C)c2nc(Nc3ccc(S(N)(=O)=O)cc3)ncc21,NF-kB SEAP reporter activity,RAW-Dual [2]; [7],1.86
same,NF-kB SEAP reporter activity,RAW-Dual [2]; [8],2.45
CN1CCN(Cc2ccc(Nc3ncc(Cl)c(Nc4ccccc4S(=O)(=O)N(C)C)n3)cc2)CC1,NF-kB SEAP reporter activity,"RAW-Dual [2]; library stock concentration (final ~1000-fold dilution): 2 mM, cytotoxicity flag (confluency mask): cytotoxic (confluency <70% of control), agonist: Imiquimod (TLR7) […]",1.37
same,NF-kB SEAP reporter activity,"RAW-Dual [2]; library stock concentration (final ~1000-fold dilution): 2 mM, cytotoxicity flag (confluency mask): cytotoxic (confluency <70% of control), agonist: MPLA (TLR4) […]",0.961
CN1CCN(Cc2ccc(Nc3ncc(Cl)c(Nc4ccccc4S(=O)(=O)N(C)C)n3)cc2)CC1 (library stock concentration (final ~1000-fold dilution): 2 mM),NF-kB SEAP reporter activity,RAW-Dual [3]; agonist: LPS (TLR4) 0.1 ug/mL,0.331
same,NF-kB SEAP reporter activity,RAW-Dual [3]; [4],1.3
same,NF-kB SEAP reporter activity,RAW-Dual [3]; [5],0.245
same,NF-kB SEAP reporter activity,RAW-Dual [3]; [6],1.08
